# Experimental data as given in PMC4336329 (PLoS ONE, 2015).
# Screen size: about 310,000 compounds; about 14,000 (4.5%) showed an effect of 50% or more. Effects have a minus sign here. Shown is part of a subset that was picked to be rich in strong results.
# Target: human ether-à-go-go-related gene (hERG) potassium channel (human, UniProt Q12809)
# Assay: primary screen, population patch clamp on CHO cells stably expressing hERG; higher = less effect of the substance
# 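Also: peak tail current of the secondary pulse compared with the same well before compound.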
# human ether-à-go-go-related gene (hERG) potassium channel, sequence (Q12809 whole entry, looked up): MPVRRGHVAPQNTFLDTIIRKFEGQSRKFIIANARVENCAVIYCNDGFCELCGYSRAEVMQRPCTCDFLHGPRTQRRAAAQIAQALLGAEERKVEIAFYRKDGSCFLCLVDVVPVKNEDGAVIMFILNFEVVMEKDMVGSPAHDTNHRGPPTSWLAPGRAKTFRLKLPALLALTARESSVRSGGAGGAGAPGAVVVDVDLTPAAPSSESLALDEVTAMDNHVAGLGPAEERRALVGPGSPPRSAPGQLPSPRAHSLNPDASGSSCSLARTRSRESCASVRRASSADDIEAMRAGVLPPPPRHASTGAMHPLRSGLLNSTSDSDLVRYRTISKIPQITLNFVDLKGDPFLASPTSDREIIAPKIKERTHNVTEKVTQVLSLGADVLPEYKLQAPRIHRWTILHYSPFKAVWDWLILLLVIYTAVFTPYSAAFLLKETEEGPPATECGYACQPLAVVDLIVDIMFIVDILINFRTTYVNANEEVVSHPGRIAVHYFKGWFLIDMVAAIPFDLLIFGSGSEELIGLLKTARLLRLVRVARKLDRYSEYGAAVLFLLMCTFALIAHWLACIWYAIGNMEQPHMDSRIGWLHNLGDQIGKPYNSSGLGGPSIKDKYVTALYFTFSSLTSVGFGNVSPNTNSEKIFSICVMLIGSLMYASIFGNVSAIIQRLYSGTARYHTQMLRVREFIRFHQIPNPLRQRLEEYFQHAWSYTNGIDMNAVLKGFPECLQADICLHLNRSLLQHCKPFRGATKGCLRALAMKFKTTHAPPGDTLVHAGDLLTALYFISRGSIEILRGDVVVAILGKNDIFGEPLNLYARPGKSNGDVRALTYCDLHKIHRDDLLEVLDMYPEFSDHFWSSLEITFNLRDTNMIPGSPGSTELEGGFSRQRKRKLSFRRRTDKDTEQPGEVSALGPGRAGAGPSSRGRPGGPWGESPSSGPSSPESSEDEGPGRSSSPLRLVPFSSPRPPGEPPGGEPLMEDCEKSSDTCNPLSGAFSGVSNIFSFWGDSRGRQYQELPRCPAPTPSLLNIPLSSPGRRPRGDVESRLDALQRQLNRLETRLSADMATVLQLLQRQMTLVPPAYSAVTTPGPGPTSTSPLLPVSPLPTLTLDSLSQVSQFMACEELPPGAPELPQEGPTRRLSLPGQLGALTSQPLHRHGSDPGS
row,Structure (SMILES),"hERG current change (%, negative = inhibition) at 10uM"
1,Brc1cccc(C=Nc2cccc3ncccc23)c1,7.37%
2,Clc1cccc(CSc2nnc(-c3ccccn3)n2Cc2ccco2)c1,-35.7%
3,O=C(C(=C1N(Cc2ccc(Cl)nc2)CCN1Cc1ccc(Cl)nc1)[N+](=O)[O-])C(Cl)Cl,-26.6%
4,C[C@@H]1NC(=O)c2cc([N+](=O)[O-])cc(I)c2NCC[C@@H](C(N)=O)NC(=O)[C@H](CC(N)=O)NC1=O,11.2%
5,CCOC(=O)Cc1csc(NC(=O)c2cccc(Cl)c2)n1,-13%
6,CN(CCc1ccccc1)C1CCCN(S(=O)(=O)c2cccc(F)c2)C1 (stereo not shown),-48.1%
7,C/C(=N\NC(=O)COc1ccccc1F)c1cc2ccccc2o1,3.99%
8,Oc1ccc(C[C@@H]2CNCCN2CCc2cccc3ccccc23)cc1,-64.5%
9,COc1ccc(C)c2sc(N(CCCN(C)C)C(=O)c3ccc4c(c3)OCCO4)nc12.Cl,-75.6%
10,Cc1nn(-c2ccccc2)c2nc(-c3ccncc3)cc(C(=O)NCc3ccco3)c12,-66.6%
11,CCCNC(=O)N1[C@H]2CC[C@@H]1C(C(=O)OC)=C(c1ccc(OC(F)(F)F)cc1)C2,-27.4%
12,CCOc1ccc(C2(C#N)CC[N+](C)(C)CC2)cc1.[Br-],2.83%
13,CCCN1C2CCCC1CC(NC(=O)c1ccc(OC)cc1)C2 (stereo not shown),-30.1%
14,COc1ccc(NC(=O)C2CCCN2C(=O)NC2CCCCC2)cc1 (stereo not shown),-2.82%
15,COc1cccc(N2CCN(C(=O)NC3CCCCC3)CC2)c1,2.57%
16,COc1ccc(N2CCN(CC(=O)Nc3cc(C)on3)CC2)cc1.O=C(O)C(=O)O,0.616%
17,CCOC(=O)N1CCC(N(CCN(C)C)C(=S)Nc2ccccc2OC)CC1,-16.2%
18,CC(=O)c1ccccc1OCCCCN1CCCCC1.O=C(O)C(=O)O,-59.5%
19,CN1C(C(=O)NCCc2cccs2)CC2Cn3c(nc4ccccc43)C21 (stereo not shown),-27.3%
20,COc1ccc(NC(=O)N2CCCC2C(=O)NCC2CCCCC2)cc1 (stereo not shown),0.904%
21,COc1ccc(Nc2nc(-c3cccs3)cs2)c(OC)c1,4.09%
22,CC(C)Cn1c(SCC(=O)c2ccc(Cl)s2)nnc1-c1ccco1,-76.7%
23,Cc1cc(N2CCN(C(c3ccccc3)c3ccccc3)CC2)n2ncnc2n1,-5.7%

row,Structure (SMILES),"hERG current change (%, negative = inhibition) at 10uM"
1,COc1ccc(C(=O)NCc2ccc3c(c2)OCO3)cc1S(=O)(=O)N(C)Cc1ccccc1,-12.3%
2,CCOC(=O)c1nnn(CC(=O)Nc2cccc(Cl)c2C)c1C(=O)OCC,4.51%
3,CCNc1nc(NCC)nc(NS(=O)(=O)c2ccc(N)cc2)n1,22.7%
4,N#Cc1c(N2CCN(C(=O)c3ccco3)CC2)nc(-c2ccccc2)c2c1CCCC2,-5.84%
5,O=C(Nc1ccccc1C(=O)N1CCCCC1)c1cc(F)c(F)cc1Cl,1.47%
6,O=C(Nc1cccc(Cl)c1)c1cncn1-c1ccc(F)cc1,-68.1%
7,Cc1ccc(S(=O)(=O)N(C)C)cc1NC(=O)COC(=O)CC1CCCC1,-74.2%
8,CCN1CCN(c2nn3c(=O)c4ccccc4nc3c3ccccc23)CC1,-72.7%
9,Cc1ccc(C(c2nnnn2CC2CCCO2)N2CCN(Cc3ccccc3)CC2)cc1 (stereo not shown),-74.9%
10,OCC1(CCOc2ccccc2)CCN(Cc2ccc3c(c2)OCCO3)CC1,-75.1%
11,C/C=C(\C)C(=O)NCCN1C2=NC[C@H](Cc3ccccc3)N2C[C@H]1Cc1ccc(O)cc1,1.99%
12,NS(=O)(=O)c1ccc(CCNC(=O)c2cccc([N+](=O)[O-])c2)cc1,11.2%
13,Cc1ccc(S(=O)(=O)NCCC(=O)Nc2cc(S(=O)(=O)N(C)C)ccc2C)cc1C,-7.95%
14,Cc1ccc(S(=O)(=O)NN=C2CCC(C(C)(C)C)CC2)cc1[N+](=O)[O-] (stereo not shown),-8.37%
15,COC(=O)c1sc2ccccc2c1NC(=O)c1ccc(S(=O)(=O)N2CCCCC2)cc1,11.2%
16,CCCCN(C)C1CCN(C(=S)Nc2ccc(OC)cc2)CC1,-26%
17,COc1ccccc1CN1CCCC(C(=O)N2CCCCC2)C1.O=C(O)C(=O)O (stereo not shown),10.6%
18,CNC(=O)CSc1nccn1Cc1ccc(Cl)cc1,-64.9%
19,O=C(CC(=O)Nc1ccc(Cl)cc1)N/N=C\c1cccc(F)c1,16.6%
20,CCN(CC(=O)NCc1cccs1)S(=O)(=O)c1cccc(Br)c1,11.9%
21,Cc1cccc(OC(C)C(=O)N(Cc2cccs2)C2CCS(=O)(=O)C2)c1C (stereo not shown),-14.8%
22,CCCN1C(=O)c2ccccc2NC1c1ccc(C)cc1 (stereo not shown),-4.35%
23,O=C(CNC(=O)c1ccccc1Cl)OCC(=O)N1CCc2ccccc21,-10.5%

row,Structure (SMILES),"hERG current change (%, negative = inhibition) at 10uM"
1,NS(=O)(=O)c1ccc(CCNC(=O)C2CCN(c3ncnc4c3nc3n4CCCCC3)CC2)cc1,9.07%
2,Cc1cccc(C(=O)NCC(=O)NC(C)c2ccc(-n3ccnc3)cc2)c1 (stereo not shown),-68.5%
3,CN1/C(=C\C(=O)CSc2nnc(NCc3ccccc3)s2)C(C)(C)c2ccccc21,-13.1%
4,CC(=O)n1cc([C@H]2C=C(C(=O)N3CCN(Cc4ccccc4)CC3)O[C@@H](OCc3ccc(CO)cc3)C2)c2ccccc21,-24%
5,Cc1ccc(S(=O)(=O)N2CCCCC2)cc1NC(=O)COC(=O)CNC(=O)c1cc(Cl)cc([N+](=O)[O-])c1,-51.4%
6,C=CCn1c(N/N=C/c2ccc(O)cc2)nc2ccccc2c1=O,-17.9%
7,Cc1c(NC(=O)C(C)OC(=O)CNC(=O)c2ccc(C(C)(C)C)cc2)c(=O)n(-c2ccccc2)n1C (stereo not shown),13.2%
8,NNC(=O)CSc1nc(-c2ccccc2)cn1-c1ccccc1,-0.037%
9,CCOC(=O)N1CCN(C(=O)/C(=C/c2ccc(OC)c(OC)c2)NC(=O)c2ccccc2)CC1,-34.5%
10,CCN(CC)c1ncnc2c1ncn2Cc1c(Cl)cccc1Cl,2.93%
11,Cc1ccc2[nH]c3c(c2c1)CN(C(=O)CN1CCCCC1)CC3,-31.8%
12,CCC1=Nc2cc(C(=O)NCCN3CCOCC3)ccc2Sc2ccccc21,-15.3%
13,O=C(NCc1ccc(Cl)cc1)N1CCN(Cc2ccccc2)CC1,-29.9%
14,CC(O)CC(C(=O)NNc1ccccc1)C(=O)NNc1ccccc1 (stereo not shown),21%
15,COc1cccc(-n2c(C)n[nH]c2=O)c1,14.1%
16,CCOC(=O)C1(Cc2cccc(OC)c2)CCN(Cc2cccnc2)CC1,-16.4%
17,CCOC(=O)c1cn2nc(Oc3cccc(C(F)(F)F)c3)ccc2n1,-6.27%
18,COc1ccc(S(=O)(=O)N2CCCC(C(=O)NCc3ccco3)C2)cc1OC (stereo not shown),10.1%
19,Cl.O=C(CN1CCCCC1)c1ccc(F)cc1,1.94%
20,O=C(COC(=O)/C=C/c1cccc(C(F)(F)F)c1)NCCN1C(=O)CSC1=O,-28.1%
21,O=C(Cc1ccccc1)NC(NC(=O)Cc1ccccc1)c1cccc([N+](=O)[O-])c1,4.27%
